Compound activity as filed in PubChem.
HT1080-NT tox = kills 2HG-producing HT-1080-NT fibrosarcoma cells; 360,000 tested, 1.6% active; HT-1080-NT fibrosarcoma viability, CellTiter-Glo ATP luminescence, 48 h; AID 686970; Potency, µM (series often up to 46.1 µM), without a hit: at the top dose activity, negative = less viability, actives largely listed as cytotoxic;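 note: NT is the 2HG producing partner of a matched IDH1 knockdown line; 0% = DMSO-treated cells and -100% = media-only wells without cells; nearly all actives have a fitted effect of over 55% in size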
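A 48-hour cytotoxicity screen used HT-1080-NT cells plated 2 hours before compound delivery. ATP-based CellTiter-Glo luminescence measured viability, normalized to DMSO and no-cell controls.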
ATXN2 expr inh = inhibitors of ATXN2 expression; HEK-293 ATXN2-luciferase reporter, luminescence, 24 h; Potency, µM (highest dose often 57 µM), without a hit: top-dose activity change, negative = inhibition, most hits filed as inhibitors; 360,000 tested, 0.72% active; note: % is set by controls: 0 for no effect and ±100 for the full control effect; nearly all actives have a fitted effect of over 55% in size
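qHTS (up to 57 uM final) was run with 24 h compound exposure of reporter cells at 37 °C. Each well was multiplexed: SteadyGlo luminescence measured ATXN2-luciferase expression after a fluorogenic Gly-Phe-AFC viability readout (25 uM final).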
S2 tox = viability counter-screen for ATXN expression inhibitors; S2 cells (HEK-293 line with an ATXN2-luciferase reporter) viability, CellTiter-Fluor protease fluorescence, 24 h; Potency, µM (highest dose often 56.7 µM), usual class: cytotoxic; 400,000 tested, 0.49% active; AID 651635; note: nearly all actives have a fitted effect of over 40% in size
HepG2 viability = kills HepG2 cells in TGF-b inhibitor counter-screen; HepG2 CAGA-GFP viability, ATP luminescence, 18 h; Potency, µM (highest dose often 46.1 µM), for inactives: top-dose activity change, negative = cytotoxicity, usual class: cytotoxic; 410,000 tested, 0.76% active; AID 588856
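HepG2 CAGA-GFP cells (1000/well, DMEM with 1% FBS) received compound, then TGF-beta at 500 pg/mL final, and were incubated 18 hours at 37 degrees C. Viability was read by CellTiter-Glo luminescence. Media-only wells were set as complete cell-killing and DMSO as no toxicity.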
HT1080 IDH1KD tx = toxicity to HT-1080 IDH1 knockdown cells (counter line); HT-1080 IDH1 knockdown viability, ATP luminescence, 48 h; Potency, µM (titrated, usually from 46.1 µM), for inactives: at the highest dose activity, negative = toxicity, actives largely listed as cytotoxic; 360,000 tested, 2% active; AID 686971;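 note: 0% = DMSO wells and -100% = cell-free medium wells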
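In this qHTS, HT-1080 cells depleted of IDH1 are exposed for 48 h at 37 °C to compound titrations. Toxicity is scored from CellTiter-Glo luminescence, with DMSO as full viability and medium alone as none.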
TGFb inhibitor = blocks TGF-b signaling; Potency, µM (top dose mostly 46.1 µM), for inactives: at the highest dose activity, negative = inhibition, actives largely listed as inhibitors; HepG2 CAGA-GFP TGF-b/SMAD3 reporter, GFP fluorescence, 18 h; TGF-beta stimulated, 500 pg/mL final; 410,000 tested, 1.2% active; note: % is set by controls: 0 for no effect and ±100 for the full control effect; nearly all actives have a fitted effect of over 65% in size
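HEPG2 CAGA-GFP, 1000 cells/well; 2 h settle, 37 C; cpd via pin tool; TGF-b 500 pg/mL final; 18 h, 37 C; GFP imaging ex488/em500-530; %Activity normalised to -TGF-b and +DMSO controls; CRC fit, curve class.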
An asterisk follows results filed as active; i = inactive; u = inconclusive; x = no result shown. A selection: hits, their analogues and other compounds. The true share with any hit is near 3.8%. Calls come from the whole dose curve; as a rule, active = well fitted curve in the direction sought with a large enough effect; inconclusive = small, poorly fitted or top-dose-only effect, or another doubt; inactive = no such curve, though single readings can be large; an effect the other way counts as inactive or inconclusive. Potency is the fitted concentration of half-maximal effect.

SMILES	HT1080-NT tox	ATXN2 expr inh	S2 tox	HepG2 viability	HT1080 IDH1KD tx	TGFb inhibitor
CC(=O)Nc1ccc(S(=O)(=O)Nc2cccc3cccnc23)cc1	5.0%	-17.8%	x	-28.5%	-12.4%	-0.4%
CN1CCN(CCCNC(=O)c2cc3c(-c4ccc(Cl)cc4)nn(C)c3s2)CC1	u	4.2%	i	-32.9%	-23.6%	-5.7%
Cc1ccc(/C(=N\O)c2oc3c(C)c4oc(=O)cc(C)c4cc3c2C)cc1	u	u	u	-17.6%	23.1µM*	u
OC(c1ccccc1)(c1nc(-c2ccccc2)cs1)C(F)(F)F (configuration not stated)	20.6µM*	0.0%	u	-108.8%	u	u
O=C(N[C@@H]1c2ccccc2C2(CCN(C(=O)c3ccc4c(c3)OCCO4)CC2)[C@H]1O)c1cccnc1	x	x	i	x	x	x
C(=C\c1ccco1)/c1ccc2ccccc2n1	u	-30.7%	i	i	10.3µM*	u
Cc1cccn2c(=O)cc(CSc3nnc(NC(=O)COc4ccc(F)cc4)s3)nc12	x	x	x	3.3%	x	-6.8%
CC1=C(C(=O)OC(C)C)C(c2cccc([N+](=O)[O-])c2)C(C(=O)OC2CN(C(c3ccccc3)c3ccccc3)C2)=C(N)N1 (configuration not stated)	x	31.6µM*	35.5µM*	x	x	x
Cn1cc([N+](=O)[O-])c(C(=O)Nc2ccc(C(=O)N3CCCCC3)cc2)n1	u	15.2%	i	8.91µM*	23.1µM*	u
CCN1CCN(C2=C(NS(=O)(=O)c3ccc(C)cc3)C(=O)c3ccccc3C2=O)CC1	u	u	u	11.2µM*	u	12.6µM*
O=C1c2ccccc2C(=O)c2c1cccc2-n1nnc2ccccc21	6.9%	-15.5%	i	-5.5%	4.0%	17.0%
Cc1sc2ccccc2[n+]1CCC(C)S(=O)(=O)[O-] (configuration not stated)	7.8%	-3.6%	i	-12.3%	13.4%	2.3%
COc1ccc2c(c1)CCc1cnc(-n3ncc(C(=O)N(C)CC4CCCN(C)C4)c3C)nc1-2 (configuration not stated)	x	x	i	x	x	x
Cc1oc2ncn(CC(C)C)c(=O)c2c1C(=O)N(CCN(C)C)Cc1ccccc1	x	3.3%	i	7.0%	x	-0.4%
CCCn1c(C2CCCN2c2nc(-c3cccc(Br)c3)cs2)nc2ccccc21 (configuration not stated)	-25.7%	0.0%	22.4µM*	-30.1%	-19.4%	u
CN(C)S(=O)(=O)c1cccc(NC(=O)COc2ccc(C(=O)c3ccccc3)cc2)c1	u	-38.2%	i	22.4µM*	u	-32.8%
CCOC(=O)N1CCc2c(sc(NCc3ccc(OCC)cc3)c2C(=O)Nc2ccc(OC)cc2OC)C1	x	12.6µM*	i	1.5%	x	u
CCOC(=O)C[n+]1cccc(Br)c1	x	x	x	-2.8%	x	-5.5%
CC(NC(=O)CN1C(=O)NC(Cc2ccccc2)(Cc2ccccc2)C1=O)C12CC3CC(CC(C3)C1)C2 (configuration not stated)	20.6µM*	u	u	-61.2%	u	-6.1%
COc1ccccc1C(CC(=O)Nc1ccc(Cl)cc1)c1ccc(OC(C)C)cc1 (configuration not stated)	-14.1%	1.5%	i	-14.5%	-17.2%	2.8%
COc1cc(OC)c(NC(=O)Cn2c(=O)nc(-c3ccccc3)c3ccccc32)cc1Cl	x	9.7%	i	-3.5%	x	9.9%
CN(C)CCN(C)Cc1ccccc1Sc1cccc2ccccc12	u	25.1µM*	20µM*	-110.5%	u	u
C[C@@H]1CN([C@H](C)CO)C(=O)c2cc(NC(=O)Nc3ccc(C(F)(F)F)cc3)ccc2O[C@H]1CN(C)S(=O)(=O)c1ccc(Cl)cc1	-25.1%	-24.3%	u	2.0%	-22.3%	u
C=CCN1C(=O)S/C(=C/c2ccc(Sc3nc4ccccc4[nH]3)o2)C1=O	-17.4%	u	u	-36.1%	u	20µM*
COc1ccc(-c2nc3ccccc3[nH]2)cc1	10µM*	0.3%	i	7.94µM*	11.2µM*	8.1%
SMILES	HT1080-NT tox	ATXN2 expr inh	S2 tox	HepG2 viability	HT1080 IDH1KD tx	TGFb inhibitor
COc1ccc2ccccc2c1CN1CCc2nnc(CNC(=O)c3cccc(F)c3)n2CC1	x	x	i	x	x	x
O=C(c1ccc(F)c(F)c1)N1CCOc2ccc(CN3CCN(CCO)CC3)cc2C1	x	x	i	x	x	x
C=CC[n+]1ccnc2ccccc21	x	x	x	1.1%	x	u
Nc1ccc(C(=O)N2CC3CC(CN(Cc4ccccc4)C3)C2)cc1	x	0.3%	i	x	x	x
O=C(/C=C/Sc1ccccc1)c1ccccc1	2.82µM*	u	x	15.8µM*	5.62µM*	10µM*
CC1=C(C(=O)OCc2ccc3c(c2)OCO3)C(c2ccc(Cl)cc2)NC(=O)N1 (configuration not stated)	2.51µM*	u	i	-19.4%	2.24µM*	u
Cc1ccc(-c2c(C)n3c4c(=O)n(C)c(=O)n(C)c4nc3n2CCCO)cc1	x	25.1µM*	28.2µM*	-35.8%	x	u
Cc1ccc(NC(=O)CSc2nc(-c3ccco3)nc3cc(=O)[nH]n23)cc1C	x	9.5%	i	1.4%	x	-16.8%
c1ccc(-c2nc3ccccc3[nH]2)cc1	-16.0%	44.7%	i	-19.8%	-8.4%	-6.3%
Cc1ccc(C(=O)Oc2ccc(Cl)c3cccnc23)cc1[N+](=O)[O-]	-0.6%	-30.1%	i	-44.0%	-20.1%	11.2µM*
Cc1cc(-c2ccc(S(=O)(=O)Nc3ccc(Br)c(C)c3)s2)on1	x	x	x	-50.5%	x	12.6µM*
CCN(Cc1ccccc1)S(=O)(=O)c1ccc(C(=O)N(CCCN(C)C)c2nc3cc4c(cc3s2)OCO4)cc1	u	u	u	12.6µM*	u	15.8µM*
Nc1cc(N2CCCC2)c(Cl)cc1[N+](=O)[O-]	-8.8%	-18.0%	i	19.1%	-0.6%	1.7%
COc1cc(/C=N/NC(=O)c2ccncc2)cc(OC)c1OC	17.1%	-5.9%	i	-12.4%	6.8%	20.5%
Cc1ccc(OCC(=O)Nc2cccc(S(=O)(=O)N3CCCC3)c2)cc1C	-1.0%	x	u	1.1%	-0.1%	2.8%
COC(=O)c1ccc(COc2ccccc2/C=C(\C#N)C(=O)Nc2c(C)cccc2C)cc1	18.4µM*	-23.2%	i	-72.8%	18.4µM*	u
Cc1[nH]c2ccccc2c1CN1CCC(Cc2ccccc2)CC1	u	-29.1%	i	-92.4%	23.1µM*	u
Cc1ccc2nc(-c3ccc4c(c3)OCCO4)cn2c1	3.66µM*	u	i	-44.9%	2.31µM*	-17.4%
